{"source": "the antibiotic and cytotoxicity screens of Wong et al. (2023)", "note": "The whole screen tested about 39,000 compounds, of which about 500 (1.3%) were called active. The sample holds actives, similar compounds and a random draw of the others, so the mix is not that of the screen."}
{"tested_on": "S. aureus RN4220", "experiment": "growth inhibition call (relative growth <= 0.2)", "conditions": "50 µM"}
{"smiles": "C[C@@H]1CN([C@H](C)CO)C(=O)c2cccc(NS(=O)(=O)c3ccccc3)c2O[C@@H]1CN(C)Cc1ccncc1", "growth inhibition call": "inactive"}
{"smiles": "Cc1ccc2c(c1)c1nc3ccccc3nc1n2Cc1ccccc1", "growth inhibition call": "inactive"}
{"smiles": "CCOc1ccc(Nc2c3ccccc3nc3ccccc23)cc1", "growth inhibition call": "inactive"}
{"smiles": "CC(C)NC(=O)N(C)C[C@@H]1Oc2c(NS(=O)(=O)c3ccc(F)cc3)cccc2C(=O)N([C@H](C)CO)C[C@H]1C", "growth inhibition call": "inactive"}
{"smiles": "C[C@@H]1O[C@@H](O[C@@H]2[C@@H](O)[C@H](OCCc3ccc(O)c(O)c3)O[C@H](CO)[C@H]2OC(=O)/C=C/c2ccc(O)c(O)c2)[C@H](O)[C@H](O)[C@H]1O", "growth inhibition call": "inactive"}
{"smiles": "COc1ccc(NC(=O)N(C)C[C@H]2Oc3c(NC(=O)CCCCCC(=O)Nc4ccccc4N)cccc3C(=O)N([C@H](C)CO)C[C@@H]2C)cc1", "growth inhibition call": "inactive"}
{"smiles": "Cc1cc(C)c(S(N)(=O)=O)cc1S(N)(=O)=O", "growth inhibition call": "inactive"}
{"smiles": "C[C@H](CO)N1C[C@H](C)[C@@H](CN(C)Cc2ccc(C(F)(F)F)cc2)Oc2ccc(NS(C)(=O)=O)cc2C1=O", "growth inhibition call": "inactive"}
{"smiles": "C[C@H]1CCCCO[C@@H](CN(C)C(=O)Cc2ccccc2)[C@@H](C)CN([C@@H](C)CO)C(=O)c2cc(NS(=O)(=O)c3ccc(F)cc3)ccc2O1", "growth inhibition call": "inactive"}
{"smiles": "CC1=C(C(=O)O)N2C(=O)[C@@H](NC(=O)[C@H](N)c3ccc(O)cc3)[C@H]2SC1", "growth inhibition call": "active"}
{"smiles": "Cc1ccc(Sc2c(-c3ccccc3)nc3sccn23)cc1", "growth inhibition call": "inactive"}
{"smiles": "CC(=O)OCC1=C(C(=O)O)N2C(=O)[C@@H](NC(=O)CSc3ccncc3)[C@H]2SC1", "growth inhibition call": "active"}
{"smiles": "Cc1noc(C)c1NC(=O)N(C)C[C@H]1OCCCC[C@@H](C)Oc2ccc(NC(=O)CCC(F)(F)F)cc2C(=O)N([C@@H](C)CO)C[C@@H]1C", "growth inhibition call": "inactive"}
{"smiles": "C[C@@H]1CCCCO[C@@H](CN(C)C(=O)Nc2ccc3c(c2)OCO3)[C@@H](C)CN([C@@H](C)CO)C(=O)c2cc(NC(=O)Nc3ccc(F)cc3)ccc2O1", "growth inhibition call": "inactive"}
{"smiles": "CC(=O)OC[C@H]1O[C@@](COC(C)=O)(O[C@H]2O[C@H](COC(C)=O)[C@@H](OC(C)=O)[C@H](OC(C)=O)[C@H]2OC(C)=O)[C@@H](OC(C)=O)[C@@H]1OC(C)=O", "growth inhibition call": "inactive"}
{"smiles": "O=C(NCCN1CCOCC1)[C@@]1(Cc2ccccc2)N=C(c2ccc(OCCCO)cc2)O[C@H]1c1ccccc1", "growth inhibition call": "inactive"}
{"smiles": "c1ccc(-c2nc(C34CC5CC(CC(C5)C3)C4)cs2)cc1", "growth inhibition call": "inactive"}
{"smiles": "CN1C(=O)[C@H]2[C@H](C1=O)[C@H]1C=C(c3ccc(CO)cc3)[C@@H]2[C@H](c2cccs2)N1Cc1cccc(OC(F)(F)F)c1", "growth inhibition call": "active"}
{"smiles": "C[C@@H]1CN([C@H](C)CO)C(=O)c2cc(C#CCN(C)C)cnc2O[C@@H]1CN(C)S(=O)(=O)c1cn(C)cn1", "growth inhibition call": "inactive"}
{"smiles": "CN(C)c1cc(CN)ccn1", "growth inhibition call": "inactive"}
{"smiles": "NCC1OC(OC2C(CO)OC(OC3C(O)C(N)CC(N)C3OC3OC(CO)C(O)C(O)C3N)C2O)C(N)C(O)C1O.O=S(=O)(O)O", "note": "(configuration not stated)", "growth inhibition call": "active"}
{"smiles": "O=C1CCC(c2ccc(O)cc2)CC1", "growth inhibition call": "inactive"}
{"smiles": "C[C@@H]1CN([C@H](C)CN(C)C)C(=O)c2cc(NC(=O)Cc3cn(C)c4ccccc34)ccc2O[C@H]1CN(C)S(=O)(=O)c1ccc(Cl)cc1", "growth inhibition call": "inactive"}
{"smiles": "Cc1noc(C)c1S(=O)(=O)N(C)C[C@@H]1Oc2ccc(NC(=O)NC(C)C)cc2CC(=O)N([C@@H](C)CO)C[C@@H]1C", "growth inhibition call": "inactive"}
{"smiles": "C[C@@H]1CN([C@H](C)CO)C(=O)c2cc(NC(=O)c3ccncc3)ccc2O[C@@H]1CN(C)Cc1ccncc1", "growth inhibition call": "inactive"}
{"smiles": "O=C(O)CN1C(=O)c2cccc3cccc(c23)C1=O", "growth inhibition call": "inactive"}
{"smiles": "C1CCC(C(C[C@H]2CCCCN2)C2CCCCC2)CC1", "growth inhibition call": "active"}
{"smiles": "O=C(C[C@H]1CC[C@@H]2[C@H](COC[C@H](O)CN2C(=O)Nc2ccc(Cl)cc2)O1)NCCc1ccncc1", "growth inhibition call": "inactive"}
{"smiles": "CCCNC(=O)N1C[C@H](O)COC[C@H]2O[C@@H](CC(=O)N3CCOCC3)CC[C@@H]21", "growth inhibition call": "inactive"}
{"smiles": "Cc1noc(C)c1NC(=O)N(C)C[C@@H]1OCCCC[C@@H](C)Oc2ccc(NC(=O)c3ccccc3)cc2C(=O)N([C@H](C)CO)C[C@@H]1C", "growth inhibition call": "inactive"}
{"smiles": "COc1ccc2c3c([nH]c2c1)[C@@H](CO)N(Cc1ccc(cc1)Cl)C[C@]13CN(CCc2ccccc2)C1", "growth inhibition call": "active"}
{"smiles": "CC(/C=C/C(=O)NO)=C\\c1ccccc1OCc1cn(-c2cccc(N(S(=O)(=O)c3ccc(C)cc3)S(=O)(=O)c3ccc(C)cc3)c2)nn1", "growth inhibition call": "inactive"}
{"smiles": "COCCn1cc2c(n1)[C@H](CNC(=O)CS(C)(=O)=O)OCC2", "growth inhibition call": "inactive"}
{"smiles": "CCCC#Cc1cnc2c(c1)C(=O)N([C@@H](C)CO)C[C@H](C)[C@@H](CN(C)S(=O)(=O)c1cn(C)cn1)O2", "growth inhibition call": "inactive"}
{"smiles": "CCC[C@@H]1C[C@@H](C(=O)N[C@H]([C@H]2O[C@H](SC)[C@H](O)[C@@H](O)[C@H]2O)[C@H](C)O)N(C)C1", "growth inhibition call": "active"}
{"smiles": "COc1ccc(NC(=O)N(C)C[C@@H]2OCCCC[C@H](C)Oc3ccc(NC(=O)Cc4ccccc4)cc3C(=O)N([C@@H](C)CO)C[C@@H]2C)cc1", "growth inhibition call": "inactive"}
{"smiles": "CC(NCCCc1cccc(C(F)(F)F)c1)c1cccc2ccccc12.Cl", "note": "(configuration not stated)", "growth inhibition call": "active"}
{"smiles": "C[C@@H]1CCCCO[C@@H](CN(C)C(=O)Nc2ccc(F)cc2)[C@H](C)CN([C@H](C)CO)C(=O)c2cc(NS(=O)(=O)c3ccc(F)cc3)ccc2O1", "growth inhibition call": "inactive"}
{"smiles": "CC(C)(Sc1ccc(CCN(CCCCC2CCCCC2)C(=O)NC2CCCCC2)cc1)C(=O)O", "growth inhibition call": "active"}
{"smiles": "COc1ccc(NC(=O)N(C)C[C@@H]2OCCCC[C@H](C)Oc3ccc(NC(=O)c4ccccc4)cc3C(=O)N([C@@H](C)CO)C[C@@H]2C)cc1", "growth inhibition call": "inactive"}
{"smiles": "C[C@H]1CN([C@@H](C)CO)C(=O)c2cccc(NC(=O)Nc3ccc(C(F)(F)F)cc3)c2O[C@H]1CN(C)C(=O)NC1CCCCC1", "growth inhibition call": "active"}
{"smiles": "COCCOC(=O)N1C(=O)[C@@]2(c3cc(C#CCC(C(=O)OC)C(=O)OC)ccc31)[C@H](c1ccc(OCCO)cc1)N1[C@H](c3ccccc3)[C@H](c3ccccc3)OC(=O)[C@H]1[C@@H]2C(=O)N1CCCCCCC1", "growth inhibition call": "inactive"}
{"smiles": "C[C@@H]1CN([C@H](C)CO)C(=O)c2cccc(NC(=O)c3cnccn3)c2O[C@H]1CN(C)S(=O)(=O)c1ccccc1", "growth inhibition call": "inactive"}
{"smiles": "C[C@H]1c2cccc(O)c2C(=O)C2=C(O)[C@]3(O)C(=O)[C@@H](C(N)=O)C(=O)[C@@H](N(C)C)[C@@H]3[C@@H](O)[C@@H]21", "growth inhibition call": "active"}
{"smiles": "C[C@@H]1CCCCO[C@H](CN(C)S(=O)(=O)c2cccs2)[C@@H](C)CN([C@@H](C)CO)C(=O)c2cc(NC(=O)CCC(F)(F)F)ccc2O1", "growth inhibition call": "inactive"}
{"smiles": "C[C@@H]1CN([C@@H](C)CO)C(=O)c2cc(C#Cc3ccccc3F)cnc2O[C@H]1CN(C)S(=O)(=O)c1ccccc1F", "growth inhibition call": "inactive"}
{"smiles": "CCC1OC(=O)C(C)C(=O)C(C)C(OC2OC(C)CC(N(C)C)C2O)C(C)(OC)CC(C)C(=O)C(C)C2N(CCCCn3cnc(-c4cccnc4)c3)C(=O)OC12C", "note": "(configuration not stated)", "growth inhibition call": "active"}
{"smiles": "COC(=O)C1=CC(CCCO)=C[C@@H](c2ccc(CN3CCCC3)cc2)N(Cc2sc3ccccc3c2Cl)C=C1C(=O)OC", "growth inhibition call": "inactive"}
{"smiles": "C[C@H]1CN([C@@H](C)CO)C(=O)c2cccc(NS(C)(=O)=O)c2O[C@@H]1CN(C)C(=O)Nc1ccc2c(c1)OCO2", "growth inhibition call": "inactive"}
{"smiles": "COc1ccc(NC(=O)Nc2ccc3c(c2)C(=O)N([C@@H](C)CO)C[C@@H](C)[C@@H](CN(C)C(=O)CCC(F)(F)F)OCCCC[C@@H](C)O3)cc1", "growth inhibition call": "inactive"}
{"smiles": "C[C@@H]1CN([C@@H](C)CO)C(=O)CCCn2nncc2CO[C@@H]1CN(C)S(=O)(=O)c1ccccc1C#N", "growth inhibition call": "inactive"}
{"smiles": "C[C@@H]1CN([C@H](C)CO)C(=O)c2cc(NC(=O)Nc3ccc(C(F)(F)F)cc3)ccc2O[C@@H]1CN(C)Cc1ccccc1", "growth inhibition call": "inactive"}
{"smiles": "Cc1ccccc1C(OCCN(C)C)c1ccccc1.O=C(O)CC(O)(CC(=O)O)C(=O)O", "note": "(configuration not stated)", "growth inhibition call": "inactive"}
{"smiles": "C[C@@H]1CN([C@H](C)CO)C(=O)c2cccc(NC(=O)c3cnccn3)c2O[C@H]1CN(C)Cc1ccc2c(c1)OCO2", "growth inhibition call": "inactive"}
{"smiles": "Cc1ccc(S(=O)(=O)Nc2ccc3c(c2)C(=O)N([C@@H](C)CO)C[C@H](C)[C@@H](CN(C)C(=O)Nc2ccc(C(F)(F)F)cc2)OCCCC[C@H](C)O3)cc1", "growth inhibition call": "inactive"}
{"smiles": "CCC(=O)N[C@H]1C=C[C@@H](CC(=O)OC)O[C@H]1CO", "growth inhibition call": "inactive"}
{"smiles": "CC(=O)Oc1cccc(C)c1", "note": "[meta-CRESYL ACETATE]", "growth inhibition call": "inactive"}
{"smiles": "C[C@H](CO)N1C[C@H](C)[C@@H](CN(C)Cc2ccc(Oc3ccccc3)cc2)Oc2ccc(NS(=O)(=O)c3cccs3)cc2C1=O", "growth inhibition call": "inactive"}
{"smiles": "CC1=C(C(=O)O)N2C(=O)[C@H](NC(=O)[C@@H](N)c3ccccc3)[C@H]2SC1", "growth inhibition call": "inactive"}
{"smiles": "CCCCC(=O)OCC(=O)[C@]1(O)Cc2c(O)c3c(c(O)c2[C@@H](O[C@H]2C[C@H](NC(=O)C(F)(F)F)[C@H](O)[C@H](C)O2)C1)C(=O)c1c(OC)cccc1C3=O", "growth inhibition call": "inactive"}
{"smiles": "C[C@H](CO)N1C[C@H](C)[C@@H](CN(C)CC2CC2)OCCCC[C@H](C)Oc2ccc(NC(=O)CCCCCC(=O)Nc3ccccc3N)cc2C1=O", "growth inhibition call": "inactive"}
{"smiles": "C[C@@H]1CN([C@H](C)CO)C(=O)c2cccc(NC(=O)NC3CCCCC3)c2O[C@H]1CN(C)C(=O)Nc1cccc2ccccc12", "growth inhibition call": "inactive"}
